SIRT5 block: blocks human SIRT5 desuccinylation of peptide. Purified SirT5, succinyl-peptide AMC, trypsin-coupled fluorescence. inhibition, % at 15 µM. 1.1% of 330,000 active; in the data active = inhibition above about 15%
Target sequence (Q9NXA8 whole entry, looked up): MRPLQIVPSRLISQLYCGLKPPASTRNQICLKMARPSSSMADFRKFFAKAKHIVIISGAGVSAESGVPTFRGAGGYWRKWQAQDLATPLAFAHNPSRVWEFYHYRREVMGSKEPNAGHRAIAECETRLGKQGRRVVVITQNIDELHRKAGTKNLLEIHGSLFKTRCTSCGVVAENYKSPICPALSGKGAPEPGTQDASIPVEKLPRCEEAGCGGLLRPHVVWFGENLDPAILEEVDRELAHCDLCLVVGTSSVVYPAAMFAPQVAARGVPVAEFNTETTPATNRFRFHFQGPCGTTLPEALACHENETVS
PglD inh: PglD (C. jejuni) enzyme inhibition | 0.098% of 360,000 active | inhibition, % at 12.5 µM | purified PglD enzyme, DTNB colorimetric CoA detection; in the data active = inhibition above about 16%, passing the limit was not always enough
dFosB activator: activators of mouse delta FosB homodimer. AID 493131. 0.99% of 340,000 active. purified delta FosB, TAMRA-CDK5 oligo fluorescence polarization; percent of positive-control signal above neutral wells. activation, % at 25 µM. P13346;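 active = mean activation above about 17%, with every replicate also reaching it, limit read from the data, passing the limit was not always enough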
CDK5 p35 inh: inhibitors of human CDK5/p35 kinase; Recombinant CDK5/p35, ADP-Glo luminescence, 60 min; Q00535+Q15078; 0.01% of 330,000 active; inhibition, % at 10 µM;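 active = highest replicate inhibition of at least 50% and at least 75% of replicates reaching 50%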;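 note: plate controls were DMSO neutral control for no effect and GW8510 at 10 µM for full effect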
PvdQ inh: P. aeruginosa PvdQ acylase inhibition; inhibition, % at 10 µM; purified PvdQ acylase, fluorescence plate reader; 0.063% of 340,000 active; in the data active = inhibition above about 30%, passing the limit was not always enough;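 note: 0% = vehicle neutral wells and 100% = reference inhibitor wells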
FGF22 binding: shifts melting point of recombinant human FGF22; Q9HCT0; recombinant FGF22 thermal shift, SYPRO orange fluorescence; percent of sucrose octasulfate shift, DMSO zero; activity (Tm shift, normalised), % at 9.99 µM; 1.5% of 340,000 active; AID 651658;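 active = mean Tm shift, scaled 0 neutral to 100 positive control, at about 1.3% or above, every replicate too, limit read from the data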
An asterisk follows results filed as active; . = no result shown. Rows were chosen to be rich in hits. Some 2.8% of all compounds tested hit in one or more screens of this group.

SMILES | SIRT5 block | PglD inh | dFosB activator | CDK5 p35 inh | PvdQ inh | FGF22 binding
COc1ccc2c3c(n(C)c2c1)[C@@H](CO)N(C(=O)CN(C)C)CC31CCN(Cc2cccnc2)CC1 | -1 | . | . | . | . | 0
CC1C=NC(S(=O)(=O)N2CC[C@@H]3[C@@H](CO)N(C)c4ccc(-c5ccccc5)cc4[C@@H]32)=N1 (some centres not stated) | 1 | -2 | . | . | . | 0
C(=C1c2ccccc2-c2ccccc21)c1ccccn1 | -1 | -6 | -12 | -1 | 0 | 43*
CC(C)[C@H](CN(N=O)[C@@H](Cc1ccccc1)CN(C)N=O)N(CCc1ccccc1)N=O | -12 | 3 | -11 | 0 | -16 | 0
COC(=O)c1sccc1NC(=O)c1cnc2cc(C)nn2c1C | 0 | . | 8 | 2 | 0 | 43*
CN1CCN(C(=O)C[C@@H]2CC[C@H]3[C@H](COc4ccc(NC(=O)c5cccs5)cc4C(=O)N3C)O2)CC1 | -5 | -3 | . | . | . | 0
O=C(NC[C@@H]1CC[C@@H]2[C@@H](CN2C(=O)CN2CCOCC2)O1)NC1CCCCC1 | 2 | . | . | . | . | .
Cc1nn(CC(=O)O)c(C)c1Cl | . | -1 | 1 | -1 | -18 | .
CN(CC(=O)Nc1ccc(F)cc1)C(=O)Cn1cnc2ccc([N+](=O)[O-])cc2c1=O | 24* | 3 | 8 | 0 | 11 | 0
CCOc1ccc(OCc2ccc(C(=O)N/N=C(\C)c3ccccn3)cc2)cc1 | -1 | . | -5 | 1 | 0 | 43*
C[C@@H]1CN([C@@H](C)CO)C(=O)Cc2cc(N(C)C)ccc2O[C@@H]1CN(C)C(=O)Nc1ccc(F)cc1 | -1 | 3 | . | . | . | 0
O=C(C[C@@H]1CC[C@H]2[C@@H](COC[C@@H](O)CN2C(=O)c2cnccn2)O1)NCc1ccccc1 | -4 | -1 | . | . | . | 0
CC=Cc1ccc2n(c1=O)C[C@@H]1[C@@H](CO)[C@H](C(=O)N(C)C)N(CCC(F)(F)F)[C@H]21 (mixture of isomers) | -5 | 3 | . | . | . | 0
COc1ccc(/C(C#N)=C/c2cccnc2)cc1 | -1 | -6 | -21 | 2 | 74* | 0
N#C[C@@H]1[C@@H](c2ccccc2-c2ccccc2)[C@H](CO)N1C(=O)NC1CCCC1 | -1 | . | . | . | . | 0
O=C(Nc1cccc(Cl)c1)N[C@@H]1CC[C@H](CCNC(=O)C2CCCC2)O[C@@H]1CO | 2 | 1 | . | . | . | 0
Cc1cccc(OCc2nnc(SCc3nc4ccccc4c(=O)[nH]3)o2)c1 | . | 1 | 45* | 0 | -16 | .
CCOc1cc(CNCCO)cc(Br)c1OCc1ccccc1Cl | . | -7 | 7 | -3 | -8 | .
Cc1cccc(-c2c3c(=O)n(C)c(=O)n(C)c3cn2-c2ccccc2O)c1 | . | . | -5 | 0 | -5 | .
CCCNC(=O)C[C@@H]1CC[C@@H]2[C@@H](COc3ccc(NC(=O)C4CCCC4)cc3C(=O)N2C)O1 | 7 | -1 | . | . | . | 0
COc1ccc(/C=C/C(=O)OCC(=O)NCC2CCCO2)cc1 (configuration not stated) | 3 | . | -7 | 0 | 11 | 44*
C[C@H]1CN([C@@H](C)CO)S(=O)(=O)c2ccc(C#CC3CC3)cc2O[C@@H]1CN(C)Cc1ccc(F)cc1 | 19* | 7 | . | . | . | 0
Cc1ccc(S(=O)(=O)Nc2ccc3c(c2)C(=O)N([C@@H](C)CO)C[C@H](C)[C@H](CN(C)C(=O)CCC(F)(F)F)OCCCC[C@H](C)O3)cc1 | 17* | 0 | . | . | . | .
Clc1ccccc1OCCNc1nc(NCC2CC2)nc2ccsc12 | 23* | 3 | . | . | . | -1
Cc1ccnc(NC(=O)c2cccc([N+](=O)[O-])c2C)c1 | -1 | . | -3 | 2 | -9 | 43*
